Consider 87 compounds from PubChem BioAssay AID2606 (The Scripps Research Institute Molecular Screening Center, 2010).

Among all 320,000 compounds or so, about 160 (0.05%) were called active. The entries come from a sample that favours actives as a whole. A number with no mark means an inactive call. No stated cut-off is given here; in the data, active means inhibition above about 38%; inactive means the rest.

The target of this experiment is Serine protease Rv3671c (Mycobacterium tuberculosis (strain ATCC 25618 / H37Rv)) (UniProt P9WHR9). Description: Rv3671c serine protease inhibitors, primary screen, biochemical, fluorescence polarization, M. tuberculosis H37Rv (AID 2606).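 Further: extracellular domain of Rv3671c used as enzyme; 0% = enzyme with DMSO and 100% = no enzyme.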 Particulars: at 5.96 µM; active compounds read high. (In fluorescence polarisation assays a small probe gives low polarisation when free and higher when bound to something large.)
Chain of Serine protease Rv3671c (Mycobacterium tuberculosis (strain ATCC 25618 / H37Rv)) (P9WHR9 whole entry, looked up, the tested form may be a part): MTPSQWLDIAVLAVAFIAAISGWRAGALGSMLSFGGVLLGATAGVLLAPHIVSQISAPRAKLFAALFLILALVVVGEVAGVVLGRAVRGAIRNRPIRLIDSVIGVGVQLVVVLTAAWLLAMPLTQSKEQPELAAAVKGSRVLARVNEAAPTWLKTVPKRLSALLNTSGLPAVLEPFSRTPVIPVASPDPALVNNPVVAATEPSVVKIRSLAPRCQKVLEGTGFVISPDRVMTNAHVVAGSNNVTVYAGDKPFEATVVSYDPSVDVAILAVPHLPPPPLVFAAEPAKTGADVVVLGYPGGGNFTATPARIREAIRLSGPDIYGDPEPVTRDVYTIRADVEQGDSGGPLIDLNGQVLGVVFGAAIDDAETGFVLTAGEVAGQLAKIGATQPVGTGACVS
Turning to `CCO[C@@H]1OC(C(=O)NC2CC2)=C[C@H](C)[C@H]1CCCO`, the inhibition is 3.42%. `Nc1nc(-c2sc3nc4c(cc3c2N)CCCC4)nc(N2CCOCC2)n1`: the inhibition is -3.34%. Take `Cn1sc(=O)c2cc(S(=O)(=O)NC3CC3)ccc21`: the inhibition is -8.37%.

`C/C(=N\NC(=O)c1ccc(CSc2nc(C)cc(C)n2)cc1)C1CCCCC1`: the inhibition was -1.11%. Consider `CCOc1ncccc1C(=O)OCC(=O)c1c[nH]c2ccccc12`, for which the inhibition was 2.18%. As for `C/C(=N/NC(=O)CN1CCN(S(=O)(=O)c2ccc(Br)cc2)CC1)c1ccncc1`, the inhibition is -1.08%. Regarding `O=C(O)c1ccc2c(=O)n3c(nc2c1)/C(=C/c1ccc(Cl)c([N+](=O)[O-])c1)CC3`, the inhibition was 8.14%. With `Cc1onc(-c2c(F)cccc2Cl)c1C(=O)N(C)CC(=O)Nc1cccc(F)c1` the figure was 2.86%; with `CCCCNC(=O)C1(c2ccc(OC)cc2)CCOCC1`, 1.73%; with `CC(O)CN(Cc1ccc(Cl)cc1)CC(C)O` (configuration not stated), 6.26%. As for `Cc1ccc(NC(=O)C2(N3CCC3=O)CCCCC2)cc1`, the inhibition is 3.63%. Take `COP1(=O)C[C@@H](O)[C@@H](O)[C@@H](COCc2ccccc2)O1` (some centres not stated): the inhibition is -2.74%. In the case of `CC(=O)c1ccc(N2CCN(C(=O)CCNC(=O)Cn3ccc4ccccc4c3=O)CC2)cc1`, the inhibition is -8.01%. Take `CCC(C)CCN1CCN=C1N(C)C` (configuration not stated): the inhibition is -3.18%. As to `CSc1nc2ccccc2cc1/C=C(\C#N)c1ccc(Cl)cc1Cl`, the inhibition was 3.83%.

Take `CC(Sc1nnc(-c2cccs2)n1C1CC1)C(=O)NCC1CCCO1` (configuration not stated): the inhibition is 3.19%. With `Cc1ccc(N2CCN(c3ccc([N+](=O)[O-])cn3)CC2)c(C)c1` the figure was -8.33%. With `C/C(=N/NS(=O)(=O)c1ccccc1)c1ccc(NC(=O)C(F)(F)F)cc1` the figure was -8.65%.

For `COc1cccc(CNC(=O)Cn2c(=O)oc3cc(S(=O)(=O)N4CCCCC4)ccc32)c1`, the inhibition was -26.5%. For `O=C1c2ccccc2C(=O)N1CCc1nn[nH]n1`, the inhibition was -7.39%. With `CC(C)n1c(O)c(N=Nc2ccccn2)c2ccccc21` the figure was 3.27%; with `CSCc1ccc(C(=O)Nc2cc(C)cc(C)c2)cc1`, 6.14%; with `COc1ccc(NC(=O)c2cc([N+](=O)[O-])ccc2NC(=O)CNC2CCCCC2C)c(OC)c1` (configuration not stated), -11.9%. Turning to `Cc1ccn2c(=O)c(NC(=O)c3cccc4ccccc34)c(C)nc2c1`, the inhibition is -5.92%. With `CC(C(=O)N1CCN(c2ccccc2F)CC1)c1ccc([N+](=O)[O-])cc1` (configuration not stated), the inhibition is 7.31%. For `Cc1cnc(C(=O)N2CCCC(C(=O)c3ccc(C(F)(F)F)cc3)C2)cn1` (configuration not stated), the inhibition is -4.62%.

Regarding `Cc1cc(O)ccc1NC1=CC(=O)CC(C)(C)C1`, the inhibition was -4.53%.

Regarding `O=C(Cn1ccc([N+](=O)[O-])n1)NCc1cccs1`, the inhibition was 2.31%. For `O=C(COc1ccccc1Cl)N1CCCCCCC1`, the inhibition was -10.1%. Consider `CCCC(C)c1nnc(NC(=O)C2CC(=O)N(c3ccc(OCC)cc3)C2)s1` (configuration not stated), for which the inhibition is 9.03%. For `Cc1ccccc1CCN(CC(=O)NC1CCCCC1)C(=O)c1csnn1`, the inhibition is -0.33%. Turning to `COCCOC(=O)c1sc(=S)n(CCOC)c1N`, the inhibition is 40% (active). Consider `Cc1ccccc1CSc1nnc(CCCCCNC(=O)OC(C)(C)C)o1`, for which the inhibition was -2.88%. For `Cc1noc(C)c1NC(=O)Nc1ccc2c(c1)C(=O)N([C@H](C)CO)C[C@H](C)[C@@H](CN(C)C(=O)Nc1ccc(C(F)(F)F)cc1)O2`, the inhibition is 0.65%.

As to `COCCn1c(SCC(=O)c2[nH]c(C)c(C(C)=O)c2C)nc2ccccc2c1=O`, the inhibition is 1.17%.

On to `CCC(C)[C@H](NC(=O)N1c2ccccc2NC(=O)[C@@H]1C(C)C)C(=O)N[C@@H](Cc1ccccc1)C(=O)O` (some centres not stated), for which the inhibition is 6.36%. On to `COc1ccccc1NC(=S)N1CCN(C(c2ccccc2)c2ccccc2)CC1`, for which the inhibition is -3.52%.

Consider `C/C(=N\NC(=O)NC1CCCCC1)c1ccc(OC(F)F)cc1OC(F)F`, for which the inhibition was -2.17%. For `COc1cccc(CNc2ncc(-c3ccccc3)n2C)c1`, the inhibition is -4.35%. The result for `Cn1nnnc1SCC(=O)NNC(=O)c1ccc(Br)cc1` reads -1.13%. For `COc1ccc(O[C@H]2C=C[C@@H](c3ccccc3)O[C@@H]2CO/N=C/C[C@@H]2C=C[C@H](OC(C)=O)[C@@H](COC(C)=O)O2)cc1`, the inhibition was -1.84%. For the compound `CC(C)C(=O)N1CCN(CCN=CC2=C(O)CC(c3ccco3)CC2=O)CC1` (configuration not stated), the inhibition was -4.57%.

On to `COc1ccc(OC)c(NC(=O)Cc2cccs2)c1`, for which the inhibition is 2.15%.

On to `Cc1c(Br)c([N+](=O)[O-])nn1CC(=O)Nc1sc2c(c1C(=O)OC(C)C)CCC(C)C2` (configuration not stated), for which the inhibition is -2.96%. For the compound `CCOc1ccc(/C=C(/NC(=O)c2ccccc2)C(=O)NCCC(=O)O)cc1`, the inhibition was -7.39%.

Regarding `CC1CCCN(C(C(=O)Nc2ccc(C(C)C)cc2)c2ccc3c(c2)OCO3)C1` (configuration not stated), the inhibition was 2.73%. In the case of `CCc1nc2ccc(C(=O)N3CCN(c4cccc(Cl)c4)CC3)cc2nc1CC`, the inhibition is 0.29%. With `O=C1c2ccccc2C(=O)N1CCC(O)C[N+](=O)[O-]` (configuration not stated), the inhibition was -0.34%. Turning to `CCc1cccc2c(C=C(C#N)C#N)cn(CC(=O)N3CCCCC3)c12`, the inhibition is -5.84%. Regarding `CCOC(=O)[C@@H]1[C@H]2COc3ccc(Br)cc3[C@H]2N2C(=O)N(c3ccc(Cl)cc3)C(=O)[C@@]12C`, the inhibition was -4.24%. In the case of `CC1CC(=NNC(=O)C2COc3ccccc3O2)CC(C)(C)C1` (configuration not stated), the inhibition was -11%. Consider `Cc1ccc2c(C)c(C(=O)N3CCN(c4ccncc4)CC3)oc2c1C`, for which the inhibition was 10.5%. In the case of `CCCc1nc2ccccc2c(C(=O)OCc2nnc(-c3cc(OC)c(OC)c(OC)c3)o2)c1CC`, the inhibition was -9.57%. With `CN(C)C(=O)N=NC(=O)N(C)C` the figure was -1.83%. For `COc1ccc(/C=N/N=C/c2c[nH]c(=O)c(C#N)c2Nc2ccccc2)cc1`, the inhibition is -1.73%. The result for `C[C@@H](C(=O)Nc1ccc2ccccc2c1)[C@@H]1C[C@@]1(C)[C@@H](NC(=O)c1cccnc1)c1ccccc1` reads -17.9%; that for `O=C(CCc1nnc2ccc(NCc3ccccc3Cl)nn12)NCC1CCN(C2CCCC2)C1` (configuration not stated), -2.3%; that for `C=CCOc1cccc(CNCc2cccnc2)c1`, 4.49%. As for `O=C(CN(c1cc(C(F)(F)F)ccc1Cl)S(=O)(=O)c1ccccc1)NCc1cccnc1`, the inhibition is 4.36%. With `C=CCN1CCN(C(=O)CCCc2ccccc2)CC1`, the inhibition is -7.87%. Turning to `C/C=C/C=C/C(=O)OCC(=O)Nc1ccc(Cl)cc1`, the inhibition was -1.55%.

In the case of `Cc1cc(C(=O)OC(C)C(=O)NC2CCCCC2C)c(C)o1` (configuration not stated), the inhibition is -0.91%. With `COc1ccc(Br)cc1CN1CCN(C(=O)c2cccc(OC)c2OC)CC1`, the inhibition was -2.08%.

For `CCS(=O)(=O)N1Cc2ccccc2CC1C(=O)Nc1nc2ccc(F)cc2s1` (configuration not stated), the inhibition was -18.8%. Take `O=C(CN1C(=O)NC2(CCCC2)C1=O)OCCOc1ccc(F)cc1`: the inhibition was 0.5%. `COCCN(Cc1nc(-c2ccc(C(F)(F)F)cc2)no1)C(C)C`: the inhibition is -6.51%. For the compound `CC1CCC(CN2CCN=C2N(C)C)CC1` (configuration not stated), the inhibition is -3.89%. As to `CC(=O)OCCOCn1cnn2c(=O)c(Br)c(C)nc12`, the inhibition is 9.74%. In the case of `O=C(Nc1sc2c(c1-c1nc3ccccc3[nH]1)CCCC2)C1CC1`, the inhibition is -3.57%.

`O=C(NCCN1CCOC1=O)C1CCC(=O)N(CCc2ccc(Cl)cc2)C1` (configuration not stated): the inhibition was -0.05%. As to `C[C@@H](NC(=O)c1nc[nH]c1C(=O)N1CCN(C(=O)OC(C)(C)C)CC1)c1ccccc1`, the inhibition was -6.88%. Turning to `O=C(COC(=O)c1ccc(S(=O)(=O)N2CCc3ccccc3C2)cc1)NC(=O)NCc1ccco1`, the inhibition is -44.5%.

For the compound `O=C(NC1CC1)C1=C[C@H](c2coc3ccccc3c2=O)C[C@H](OCCCCO)O1`, the inhibition is 2.33%. For `O=C(O)c1ccn(COc2ccc(Br)cc2)n1`, the inhibition was 5.52%. `Cc1ccc(S(=O)(=O)N[C@@H](Cc2ccccc2)C(=O)N2CCC(C(=O)N[C@H](C(=O)O)C(C)O)CC2)cc1` (some centres not stated): the inhibition is -3.25%. Turning to `CCN1CC=C2C(C#N)=C(N)C(C#N)(C#N)[C@H](c3ccoc3)[C@H]2C1`, the inhibition is 3.86%. For the compound `Cc1ccc(Cl)cc1NC(=O)C1CCN(S(C)(=O)=O)CC1`, the inhibition is 5.08%. `COCc1c(C(=O)OCC(=O)Nc2ccc(OC(F)F)cc2)oc2ccccc12`: the inhibition is -1.7%. `O=C(NCc1ccccc1)[C@@H]1CSC2c3ccccc3C(=O)N21` (some centres not stated): the inhibition was 5.62%. Turning to `C=C1CCC(N(O)c2cc(C)on2)C(=C)CCC2C1CC2(C)C` (configuration not stated), the inhibition was -8.68%. Turning to `CCC(C)c1ccc(NC(=O)COC(=O)C2CCCC2)cc1` (configuration not stated), the inhibition is -4.19%.

Regarding `COc1ccc(NC(=O)C(C)SCc2ccccc2)cc1` (configuration not stated), the inhibition was 0.17%. As for `CCN(C(=O)Cc1c(C(=O)O)n(CC)c2ccccc12)c1ccccc1C`, the inhibition is 4.47%. For `O=C(Nc1ccccc1C(=O)O)c1ccc(N2C(=O)C3CC=CCC3C2=O)cc1` (configuration not stated), the inhibition was -4.79%.

Take `c1ccc2[nH]c(-c3nc4ccccc4[nH]3)nc2c1`: the inhibition is 77.5% (active). With `CCn1c(=O)cc(SCC(=O)NCCC2=CCCCC2)c2ccccc21`, the inhibition is 3.21%. Take `CCCCN(CCCC)C(=O)CCS(=O)(=O)c1ccc2c(c1)n(C)c(=O)c(=O)n2C`: the inhibition was -1.54%.

In general, inhibition refers to the relative decrease from the control value, in per cent.
